# ELG1 repair inh – blocks ELG1-dependent DNA repair in HEK293T cells; Potency, µM (top dose mostly 46.1 µM), inactives show at the highest dose activity change, negative = inhibition, usual class: inhibitors; HEK293T ELG1-luciferase reporter, luminescence, 16 h; DNA damage induced by 5-fluorouridine; actives 2.3% (n = 330,000); note: potency is the fitted concentration of half-maximal effect; nearly all actives have a fitted effect of over 55% in size
#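 Quantitative HTS, concentration-response format. 2,000 cells/well co-treated with 5-fluorouridine and compound, 16 hr in 5% CO2 at 37 °C; ONE-Glo luminescence read after 30 min.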
# HT1080NT lethal – kills 2HG-producing HT-1080-NT fibrosarcoma cells | HT-1080-NT fibrosarcoma viability, CellTiter-Glo ATP luminescence, 48 h | Potency, µM (doses to about 46.1 µM), for the others: at the top dose activity, negative = less viability, most hits filed as cytotoxic | actives 1.6% (n = 360,000) | AID 686970;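 note: NT is the 2HG producing partner of a matched IDH1 knockdown line; potency is the fitted concentration of half-maximal effect; 0% = DMSO-treated cells and -100% = media-only wells without cells; nearly all actives have a fitted effect of over 55% in size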
#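 Read-out is CellTiter-Glo luminescence after 10 minutes at room temperature, following 48 hours' compound treatment of HT-1080-NT cells (750 cells/well, RPMI, 5% FBS, 37 degrees C).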
# HT1080 IDH1KD tx – HT-1080 IDH1 knockdown cell toxicity (counter line) | HT-1080 IDH1 knockdown viability, ATP luminescence, 48 h | Potency, µM (doses to about 46.1 µM), for inactives: at the top dose activity, negative = toxicity, actives largely listed as cytotoxic | actives 2% (n = 360,000);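 note: potency is the fitted concentration of half-maximal effect; 0% = DMSO wells and -100% = cell-free medium wells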
#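 After a 2 h attachment period, IDH1KD HT-1080 cells took pin-transferred compound for 48 h at 37 °C; ATP-based luminescence after 10 min room-temperature reagent incubation reported viability.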
# TDP1 cell CPT – DT40-hTDP1 cell growth loss with CPT. chicken DT40 Tdp1-/-;hTDP1 cells + 20 nM CPT, ATP luminescence, 48 h. Potency, µM (titrated, usually from 46.2 µM), for the others: at the highest dose activity change, negative = growth inhibition, usual class: inhibitors. actives 12% (n = 420,000). AID 686979; note: potency is the fitted concentration of half-maximal effect; nearly all actives have a fitted effect of over 55% in size
#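 Chicken DT40 Tdp1-/- cells complemented with human TDP1, 400 cells/well, exposed to compounds plus 20 nM camptothecin for at least 48 h at 37 C; viability read as ATP content by CellTiter-Glo luminescence.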
# TDP1 cell noCPT – qHTS for Inhibitors of human tyrosyl-DNA phosphodiesterase 1 (TDP1): qHTS in cells in absence of CPT | Potency, µM (doses to about 46.2 µM), without a hit: top-dose activity change, negative = growth inhibition, hits mostly inhibitors | DT40 Tdp1-/- hTDP1 cells, no CPT, ATP luminescence, 48 h | actives 15% (n = 420,000); note: potency is the fitted concentration of half-maximal effect; nearly all actives have a fitted effect of over 55% in size
#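 DT40 Tdp1-/-;hTDP1 cells, no CPT (DMSO vehicle only), 400 cells/well; compounds pin-transferred; ≥48 hr, 37 °C; CellTiter-Glo 30 min RT dark, luminescence read.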
# IL1B secr inh – inhibitors of inflammasome signaling (IL-1 beta secretion) | THP-1 LPS/ATP IL-1B secretion, AlphaLISA, 16 h; stronger effect = lower value | activity change, % at 57.5 µM | actives 4.7% (n = 360,000) | AID 743279; in the data active = activity change below about -50%; inconclusive = mostly about -30% to -49%
#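 Secreted IL-1B measured by AlphaLISA bead assay after 16 h compound exposure of THP-1 cells; compounds (final up to 57.5 uM) added 1 h before LPS (250 ng/mL) and ATP (1.25 mM) stimulation; lower signal means less secretion.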
# Active calls of the source: *; u = inconclusive; x = no result given. The list is not random: actives were taken first. Their share in the collection is about 19%. Unless noted, calls come from the whole dose curve; as a rule, active = well fitted curve in the direction sought with a large enough effect; inconclusive = small, poorly fitted or top-dose-only effect, or another doubt; inactive = no such curve, though single readings can be large; an effect the other way counts as inactive or inconclusive. Unless noted, % is set by controls: 0 for no effect and ±100 for the full control effect.
SMILES,ELG1 repair inh,HT1080NT lethal,HT1080 IDH1KD tx,TDP1 cell CPT,TDP1 cell noCPT,IL1B secr inh
CCCn1c(=N)n(CC(=O)c2cccs2)c2ccccc21,5.4%,8.6%,-1.3%,u,u,-18.7
O=C(CN1CCN(CC(=O)Nc2cccc(F)c2)CC1)Nc1ccc(-c2ccccc2)cc1,1.9%,-10.3%,-9.4%,-29.3%,-18.0%,-9.7
CCCCCCSc1ccc(-c2nc3ccccn3c2NCCCC)cc1,9.3%,2.3%,3.9%,23.1µM*,14.6µM*,u
COc1ccc(NC(=O)CSc2nnc(NC(=O)Nc3ccccc3)s2)c(OC)c1,x,x,x,-0.4%,-7.1%,x
CCOC(=O)c1ccc(N2C(=O)c3n[nH]c(C)c3C2c2ccccn2)cc1 (centres undefined),-16.9%,-4.0%,-3.0%,-24.8%,-28.5%,-5.9
CCN1CCOC(=O)C1CC(=O)Nc1ccc(C)c(Cl)c1 (centres undefined),x,x,x,7.31µM*,5.8µM*,x
Cc1ccc2c(c1)c(-c1csc(N)n1)c(C)n2C,-6.3%,-11.5%,-6.6%,2.0%,-6.0%,12.6
COc1ccc(N2CCN(C(=O)CSc3nc(-c4ccc(C(C)C)cc4)no3)CC2)cc1,x,x,x,18.4µM*,11.6µM*,x
CN[C@H]1CCc2cc(OC)c(OC)c(OC)c2-c2ccc(OC)c(=O)cc21,x,-0.1%,12.4%,0.0206µM*,0.13µM*,33.1
CCc1ccc(N2C(=O)N(CC(=O)C(C)(C)C)c3ccccc3S2(=O)=O)cc1,x,x,x,13µM*,20.6µM*,x
Cc1cc(C)cc(N2C(N)=NC(N)=NC2c2cccc(Cl)c2)c1 (centres undefined),u,u,u,u,5.17µM*,-53.7*
Fc1ccc(NC(=S)N2CCN(c3cccc(C(F)(F)F)c3)CC2)cc1,-17.3%,-3.0%,-14.0%,20.6µM*,13µM*,7.7
Cc1ccc(S(=O)(=O)Nc2cc(C)cn(Cc3ccccc3)c2=O)cc1,u,-18.8%,-12.2%,20.6µM*,16.4µM*,9.2
O=C(c1cccc(F)c1)N1CCC2(CC1)CN(Cc1ccccc1)C2,x,x,x,-3.5%,-6.6%,x
CC(C)Cc1ccc(S(=O)(=O)N2CCOCC2)cc1,7.4%,-0.6%,11.4%,-18.6%,-15.4%,22.5
COc1ccc(N2CCN(C(=O)CSc3ccc([N+](=O)[O-])cc3)CC2)cc1,u,12.7%,-3.2%,u,23.1µM*,-9.8
Cc1ccc2nc3n(c(=O)c2c1)-c1ccc(Cl)cc1C(=O)NC3CC(C)C (centres undefined),5.5%,x,x,x,x,x
Cc1cc(F)ccc1S(=O)(=O)N1CCCOC1CNC(=O)C(=O)NC1CC1 (centres undefined),0.0%,2.4%,6.8%,7.1%,-9.8%,5.8
CN(C)C(=O)C[C@@H]1CC[C@@H](NC(=O)C2CCC2)[C@@H](CO)O1,x,3.4%,19.8%,-6.2%,0.1%,16.5
C[C@H](CO)N1C[C@H](C)[C@H](CN(C)S(=O)(=O)c2cccs2)Oc2ncc(-c3cc4ccccc4o3)cc2C1=O,x,-10.0%,-16.8%,23.1µM*,14.6µM*,-3.7
CSCC[C@H](NC(=O)C(C)Oc1ccc(Cl)cc1)c1nc2ccccc2[nH]1 (some centres undefined),-13.4%,-17.3%,-12.5%,-28.6%,u,-13.0
COc1ccc(C/C(C)=N/NC(=S)Nc2ccccc2)cc1,u,-6.7%,-8.6%,u,u,-7.3
CCOc1ccc(S(=O)(=O)Nc2nc3ccccc3nc2Cl)cc1,-15.1%,-0.9%,0.0%,u,20.6µM*,61.0
